More than one record can exist for a structure, and the calls need not agree. Active and inactive are the calls of the source. The calls were made as follows: active = hit-call score of the fitted dose curve at least 0.9, where 1 is the maximum; inactive = score below 0.9.
Assay: ATG_MRE_CIS: Attagene CIS-FACTORIAL HepG2 Assay for human Metal Responsive Element (MRE) (AID 2282954)
Settings: HepG2 MRE cis-reporter transcription, Attagene multiplex; actives raise or lower the signal
Method: ATG_CIS is a cell-based, multiplexed-readout assay that uses HepG2, a human liver cell line, with measurements taken at 24 hours after chemical dosing in a 24-well plate.ATG_MRE_CIS is one of 52 assay component(s) measured or calculated from the ATG_CIS assay. It is designed to make measurements of mRNA induction, a form of inducible reporter, as detected with fluorescence intensity signals by Reverse transcription polymerase chain reaction (RT-PCR) and Capillary electrophoresis technology.Data from the assay component ATG_MRE_CIS was analyzed into 1 assay endpoint. This assay endpoint, ATG_MRE_CIS, was analyzed with bidirectional fitting relative to DMSO as the negative control and baseline of activity. Using a type of inducible reporter, measures of mRNA for gain or loss-of-signal activity can be used to understand the reporter gene at the transcription factor-level as they relate to the gene MTF1. Furthermore, this assay endpoint can be referred to as a primary readout, because this assay has produced multiple assay endpoints where this one serves a reporter gene function. To generalize the intended target to other relatable targets, this assay endpoint is annotated to the dna binding intended target family, where the subfamily is zinc finger.
Human liver HepG2 cells are transiently transfected with multiple reporter transcription units (MRTUs) in 6-well plates using FuGene 6 reagent (Roche; 3 ml FuGene/1 mg DNA). The MRTU constructs are regulated by a cis-regulating element (promoter). […] A major difference between the CIS and TRANS system is that in CIS activities of endogenous TFs are measured, whereas the TRANS assay evaluates changes in activities of exogenous, chimeric NR-Gal4 proteins. […] At the end of 24 hour incubation, total RNA was isolated using TriZol reagent (Invitrogen). The isolated RNA is then reverse-transcribed using oligo(dT) primer and Mo-MLV reverse transcriptase (Invitrogen) with DNAse I (Ambion) treatment for 30 min. The one-tenth of the produced cDNA was amplified by PCR using Taq DNA polymerase (Invitrogen) and two reporter sequence-specific primers. The PCR products were fluorescently labeled by primer extension with 6-arboxyfluorescein (6-FAM) 5'-labeled reporter sequence-specific primer (2 min at 95 C, 20 s at 68 C and 10 min at 72 C) and these products were digested with 5U of HpaI (New England Biolabs) for 2h at 37 C. The fragments were purified using Qiaquick PCR columns (Qiagen), analyzed on an ABI 3130xL genetic analyzer (Applied Biosystems) with peak positions identified by using a set of X-rhodamine (ROX)-labeled MapMarker1000 molecular weight standards (BioVentures). The raw capillary electrophoresis data was processed using Attagraph software (Attagene).

SMILES	outcome	AC50
Oc1ccccc1O	inactive	–
NC(=Nc1ccccc1)Nc1ccccc1	–	28 µM (active)
CC(C)c1cccc(C(C)C)c1	inactive	–
CC(=O)O[C@]1(C(C)=O)CC[C@H]2[C@@H]3C=C(Cl)C4=CC(=O)[C@@H]5C[C@@H]5[C@]4(C)[C@H]3CC[C@@]21C	inactive	100 µM (active) [middle of 4 runs]
c1ccc2occc2c1	inactive	–
Nc1nc(Cl)nc2c1ncn2[C@H]1C[C@H](O)[C@@H](CO)O1	inactive	–
Cc1cc(SC2=C(O)C[C@@](CCc3ccc(N)cc3)(C(C)C)OC2=O)c(C(C)(C)C)cc1CO	inactive	–
NC=O	inactive	–
C/C=C/c1ccc(OC)cc1	inactive	–
O=C(Oc1ccccc1)c1cccc(C(=O)Oc2ccccc2)c1	inactive	–
CCCCC(CC)COC(=O)CCCCCCCC(=O)OCC(CC)CCCC (stereo not given)	inactive	–
O=C1c2c(O)cccc2Cc2cccc(O)c21	inactive	–
CC(C)COC(=O)CCCCC(=O)OCC(C)C	inactive	–
COC(=O)CCC(=O)OC	inactive	–
CC(COCC(C)OC(=O)c1ccccc1)OC(=O)c1ccccc1 (stereo not given)	inactive	–
O=C(O)c1cccnc1	inactive	–
NCCOCCOCCN	inactive	–
Cc1cn([C@H]2C=C[C@@H](CO)O2)c(=O)[nH]c1=O	inactive	–
COc1ccc(C(=O)Nc2nc3ccccc3c(NCc3ccccc3)c2C#N)cc1	inactive	–

SMILES	outcome	AC50
CC(=O)CC(c1ccccc1)c1c(O)c2ccccc2oc1=O (stereo not given)	inactive	–
CCN(CC)CCOc1ccc(C(=C(Cl)c2ccccc2)c2ccccc2)cc1	inactive	13.8 µM (active)
O=NO	inactive	–
CCCCCCCCCCCCCCOS(=O)(=O)O	inactive	–
S=c1[nH]c2ccccc2s1	inactive	–
Cc1occc(=O)c1O	inactive	–
CCc1cc(C2=C(C(=O)O)N(c3ccccc3C(F)(F)F)S(=O)(=O)c3ccccc32)cc2c1OCO2	–	58.5 µM (active)
CCC(C)N(C)C(=O)c1cc2ccccc2c(-c2ccccc2Cl)n1 (stereo not given)	–	97.4 µM (active)
CC(C)OC(=O)C(C)(C)Oc1ccc(C(=O)c2ccc(Cl)cc2)cc1	–	43.6 µM (active)
O=C(O)c1[nH]n(-c2ccc(S(=O)(=O)O)cc2)c(=O)c1N=Nc1ccc(S(=O)(=O)O)cc1	inactive	–
C#CC(O)C(CC)CCCC (stereo not given)	inactive	–
Cc1ccc(C(C)(C)C)c(O)c1	–	145 µM (active)
CCCCC(CC)COP(=O)(OCC(CC)CCCC)OCC(CC)CCCC (stereo not given)	inactive	–
N[C@@H](Cc1c[nH]c2ccccc12)C(=O)O	inactive	–
CO[C@@H]1COCC[C@@H]1N[C@@H]1CC[C@@](C(=O)N2CCc3ncc(C(F)(F)F)cc3C2)(C(C)C)C1	inactive	–
NC1CCCCC1	inactive	–
CC(C)NCC(O)c1ccc(O)c(O)c1 (stereo not given)	inactive	–
Cc1cc(Cc2ccc(N)c(C)c2)ccc1N	inactive	–
CC(=O)S[C@H](C(=O)N[C@H]1Cc2ccccc2[C@H]2CCC[C@@H](C(=O)O)N2C1=O)C(C)C	inactive	–

Reference: PubChem BioAssay (EPA / NIEHS)
